# Assay results reported in PubChem BioAssay (NCI).
# The panel holds about 79,000 compounds, 15% with a hit somewhere; the sample as a whole holds those more often. Unmarked numbers belong to inactive results. Active and inactive are the calls of the source. Cut-off read from the data, not from the text of the source: active = growth inhibition above about 70%; inactive = the rest.
# Legend:
# [1] = NCI Yeast Anticancer Drug Screen. Data for the rad50 strain (AID 155);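 note: 0% = growth of vehicle-only cultures of the same strain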; details: S. cerevisiae rad50 strain growth inhibition, hits give high values
# In short: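 Relative growth inhibition (compound vs vehicle) was measured in yeast with a defined repair-gene alteration.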
# [2] = NCI Yeast Anticancer Drug Screen. Data for the mec2-1 strain (AID 157); details: S. cerevisiae mec2-1 strain, hits give high values
# In short: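 Vehicle-treated cultures served as reference for growth inhibition of compound-exposed mec2-1 yeast.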
# [3] = NCI Yeast Anticancer Drug Screen. Data for the sgs1 mgt1 strain (AID 161);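 note: 0% = growth of cultures given vehicle only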; details: S. cerevisiae sgs1 mgt1 strain, hits give high values
# In short: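 Genetically altered yeast, compound exposure, growth inhibition relative to vehicle.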
# [4] = NCI Yeast Anticancer Drug Screen. Data for the cln2 rad14 strain (AID 165);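 note: 0% = growth equal to vehicle treated cultures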; details: S. cerevisiae cln2 rad14 strain, hits give high values
# In short: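 Each compound was tested on cln2 rad14 yeast. Inhibition of growth was calculated against vehicle-exposed controls.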
# [5] = NCI Yeast Anticancer Drug Screen. Data for the bub3 strain (AID 167); details: S. cerevisiae bub3 mutant strain, hits give high values
# In short: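 Screening used yeast with an engineered genetic alteration affecting cell cycle control. Compound-exposed cultures were compared with vehicle cultures, and reduced growth was taken as inhibition.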
# [6] = NCI Yeast Anticancer Drug Screen. Data for the mlh1 rad18 strain (AID 175); details: S. cerevisiae mlh1 rad18 strain growth inhibition, hits give high values
# In short: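 Vehicle-treated cultures served as the reference for growth inhibition in a yeast strain carrying DNA damage repair alterations exposed to each compound.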
# [7] = at 5.0 µM (retest, dose inferred, filed as 0.5)
# [8] = at 50.0 µM (retest, dose inferred, filed as 5.0)
Structure (SMILES),"growth inhibition [1, 7]","growth inhibition [1, 8]",growth inhibition ([1]; at 50.0 µM),"growth inhibition [2, 7]","growth inhibition [2, 8]",growth inhibition ([2]; at 50.0 µM),"growth inhibition [3, 7]","growth inhibition [3, 8]",growth inhibition ([3]; at 50.0 µM),"growth inhibition [4, 7]","growth inhibition [4, 8]",growth inhibition ([4]; at 50.0 µM),"growth inhibition [5, 7]","growth inhibition [5, 8]",growth inhibition ([5]; at 50.0 µM),"growth inhibition [6, 7]","growth inhibition [6, 8]",growth inhibition ([6]; at 50.0 µM)
COc1ccc(C(c2ccccc2C(=O)O)c2ccc(OC)c3ccccc23)c2ccccc12,47%,94% (active),59.6%,70% (active),96% (active),88.8% (active),97% (active),96% (active),87.8% (active),96% (active),95% (active),89% (active),94% (active),95% (active),89.8% (active),97% (active),96% (active),88.7% (active)
Cc1cc(C(O)(c2cc(C)c(O)c(C(=O)O)c2)c2cc(C)c(O)c(C(=O)O)c2)cc(C(=O)O)c1O,2%,-5%,12.4%,2%,-11%,-18%,0%,1%,5.35%,6%,-5%,21.9%,-43%,-3%,-11.7%,2%,-9%,10.3%
Cn1c(=S)c2[nH]c(SCc3ccncc3)nc2n(C)c1=O,-2%,7%,47.2%,0%,-1%,59%,-2%,53%,64%,-3%,-12%,17.8%,-9%,2%,56.4%,-19%,-6%,78.1% (active)
NCCOB1c2ccccc2Cc2ccccc21,2%,98% (active),45.6%,6%,99% (active),98.7% (active),-3%,99% (active),-3.8%,-2%,99% (active),99% (active),1%,98% (active),99.1% (active),0%,99% (active),99% (active)
NC(=S)C(=S)N=Cc1c(N)[nH]n(-c2ccccc2)c1=O,-13%,-1%,57.8%,-10%,15%,48.8%,9%,3%,53.8%,32%,26%,61.6%,19%,37%,-10.6%,-4%,15%,44.6%
CN1CC(CN2CCCCC2)C(O)C(c2ccccc2)C1 (stereo not given),-3%,-1%,10.2%,-5%,-1%,-4.5%,-3%,6%,9.3%,-5%,-3%,34.4%,-4%,-8%,2.65%,-3%,-2%,56.5%
CCCCC1C(=O)N2c3ccccc3-c3ccccc3N2C1=O,-5%,30%,65.5%,4%,33%,6.8%,-3%,23%,43.2%,-4%,8%,14.8%,6%,10%,17.4%,0%,34%,35%
CC(C)CCN1CCC2(CCCCC2)CC1,4%,1%,40.5%,5%,-6%,24.1%,6%,0%,51.3%,7%,-5%,88.3% (active),2%,-3%,59.5%,5%,3%,66.3%
O=C1C=C(c2ccccc2)OC(c2ccccc2)C1 (stereo not given),-150%,-112%,43.1%,-52%,-59%,41.8%,-63%,-37%,15.2%,-69%,-67%,-38.4%,-68%,-25%,44.1%,-141%,-97%,27.3%
CC(C)(C)C(=O)CC(Cc1nccc2ccccc12)c1ccco1 (stereo not given),-3%,94% (active),98.7% (active),-5%,96% (active),99.2% (active),-3%,97% (active),98.7% (active),2%,94% (active),98% (active),-1%,94% (active),99.2% (active),-8%,97% (active),98.9% (active)
Nc1ccc(C(=O)NN2C(=O)C(Cl)C2c2cc(Br)cc(Br)c2O)cc1 (stereo not given),-3%,64%,96.2% (active),-12%,80% (active),94.2% (active),-3%,91% (active),93.7% (active),-20%,76% (active),89% (active),10%,54%,98.2% (active),5%,85% (active),94.7% (active)
O=C1C2=C(CCCC2)C(=O)c2ccccc21,6%,76% (active),25.4%,8%,79% (active),13.7%,11%,71% (active),28%,3%,15%,-30.5%,35%,79% (active),60.4%,7%,43%,68.5%
Cc1ccc(/C=C2\CCCC(CN(C)C)C2=O)cc1 (stereo not given),-12%,95% (active),61.5%,-4%,99% (active),62.5%,-16%,96% (active),78.5% (active),6%,97% (active),41.4%,-31%,99% (active),49.3%,-13%,96% (active),52.4%
COC(=O)c1nnn(-c2cccc(C(F)(F)F)c2)c1C(=O)c1ccc(Cl)c(Cl)c1,-3%,98% (active),97.7% (active),8%,98% (active),80% (active),-5%,99% (active),97.7% (active),9%,95% (active),59.2%,16%,98% (active),89.4% (active),4%,98% (active),97% (active)
NNC(=S)N/N=C(/C(=O)Nc1ccc(Cl)c(Cl)c1)C(C1OC(=O)c2ccccc21)[N+](=O)[O-] (stereo not given),27%,44%,26.6%,20%,39%,4.45%,9%,59%,34.4%,31%,48%,23.4%,28%,62%,32.5%,20%,44%,29.8%
c1ccc(CN(CCCOc2ccccc2)Cc2ccccc2)cc1,2%,25%,56.4%,-4%,53%,29.9%,5%,85% (active),76.5% (active),3%,15%,72.3% (active),15%,71% (active),79.8% (active),25%,77% (active),80.5% (active)
O=C(/C=C/c1ccccc1)c1ccc(NCc2nc3ccccc3[nH]2)cc1,-28%,74% (active),70.7% (active),-62%,61%,77% (active),-23%,82% (active),84% (active),-20%,80% (active),84.8% (active),-8%,85% (active),76.7% (active),-35%,80% (active),68.8%
Cc1cccc2c1CC1(C2)Cc2c(C)cccc2C1=O (stereo not given),-3%,87% (active),36.9%,-30%,78% (active),42.1%,-23%,68%,57.6%,26%,20%,55.5%,21%,92% (active),70% (active),-11%,52%,50.4%
N#CSc1ccc(O)c2ccccc12,75% (active),79% (active),90.2% (active),64%,87% (active),91% (active),19%,98% (active),91.7% (active),45%,98% (active),91% (active),42%,96% (active),90.3% (active),29%,74% (active),89.5% (active)
CCC(=O)Oc1c(Cl)cc(Cl)c(Cl)c1Cl,4%,56%,43.4%,6%,59%,14.2%,2%,79% (active),48.1%,-3%,30%,5.45%,-3%,54%,14.2%,16%,90% (active),74.3% (active)
